Inhibition data for 91 compounds are collected here from PubChem BioAssay AID588354 (The Scripps Research Institute Molecular Screening Center, 2011).

Molecules are shown by their SMILES. Screen size: about 360,000 compounds; about 430 (0.12%) were called active. This is one part of a sample in which actives are shown more often than they occur.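 How the source made its calls: active means inhibition above the campaign mean plus 3 SD, with each screening campaign given its own cutoff (cut at about 60% in these data); inactive means the rest.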

In the assay the target is Nuclear receptor coactivator 1 (Homo sapiens) (UniProt Q15788). The assay can be described thus: SRC1 coactivator transcriptional activity inhibitors, primary screen, cell-based, luminescence (AID 588354).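 Further: 0% = DMSO treated cells and 100% = gossypol at 36 µM.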 To be noted: HEK293 GAL4-SRC1 luciferase reporter, at 3.6 µM, active compounds read high.
Sequence of Nuclear receptor coactivator 1 (Homo sapiens) (Q15788 whole entry, looked up, the tested form may be a part): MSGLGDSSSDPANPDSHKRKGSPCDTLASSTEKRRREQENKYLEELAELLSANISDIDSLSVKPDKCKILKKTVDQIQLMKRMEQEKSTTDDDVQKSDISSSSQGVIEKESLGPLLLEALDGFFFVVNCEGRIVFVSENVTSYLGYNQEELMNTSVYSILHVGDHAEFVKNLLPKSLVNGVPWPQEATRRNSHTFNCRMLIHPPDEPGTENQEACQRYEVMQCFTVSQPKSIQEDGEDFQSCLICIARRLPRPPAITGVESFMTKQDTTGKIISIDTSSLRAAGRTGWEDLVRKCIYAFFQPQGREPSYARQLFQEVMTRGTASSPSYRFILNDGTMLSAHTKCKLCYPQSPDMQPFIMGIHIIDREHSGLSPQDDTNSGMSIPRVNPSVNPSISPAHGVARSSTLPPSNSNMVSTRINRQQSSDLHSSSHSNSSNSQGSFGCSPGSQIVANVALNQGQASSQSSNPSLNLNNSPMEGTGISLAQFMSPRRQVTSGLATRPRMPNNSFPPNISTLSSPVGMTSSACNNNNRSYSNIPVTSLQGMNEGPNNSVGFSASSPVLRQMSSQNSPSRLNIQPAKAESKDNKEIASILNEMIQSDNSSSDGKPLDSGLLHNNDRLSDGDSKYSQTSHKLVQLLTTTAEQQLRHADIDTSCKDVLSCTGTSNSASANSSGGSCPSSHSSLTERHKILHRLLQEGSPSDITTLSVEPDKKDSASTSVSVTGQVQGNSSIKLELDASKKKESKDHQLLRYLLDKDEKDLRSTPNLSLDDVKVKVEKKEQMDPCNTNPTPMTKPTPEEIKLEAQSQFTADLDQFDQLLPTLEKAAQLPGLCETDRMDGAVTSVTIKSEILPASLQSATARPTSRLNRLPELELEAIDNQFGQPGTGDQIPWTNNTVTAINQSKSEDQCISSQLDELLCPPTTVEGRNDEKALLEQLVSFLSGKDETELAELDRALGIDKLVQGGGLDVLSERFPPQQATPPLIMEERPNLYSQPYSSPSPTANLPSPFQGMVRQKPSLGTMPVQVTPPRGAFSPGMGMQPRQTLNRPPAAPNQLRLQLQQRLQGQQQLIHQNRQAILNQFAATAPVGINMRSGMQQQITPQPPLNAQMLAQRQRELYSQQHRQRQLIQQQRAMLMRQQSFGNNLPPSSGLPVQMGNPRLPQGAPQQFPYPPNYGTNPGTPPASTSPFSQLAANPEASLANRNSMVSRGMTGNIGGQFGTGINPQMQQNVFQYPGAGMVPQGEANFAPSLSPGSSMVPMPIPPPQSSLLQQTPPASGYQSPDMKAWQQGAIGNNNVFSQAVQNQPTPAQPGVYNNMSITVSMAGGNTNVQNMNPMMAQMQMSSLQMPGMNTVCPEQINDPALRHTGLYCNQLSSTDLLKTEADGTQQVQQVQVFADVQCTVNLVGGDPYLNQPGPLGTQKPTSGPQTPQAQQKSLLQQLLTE
For the compound `Cc1cc(NC(=O)CSc2nccn2-c2ccc([N+](=O)[O-])cc2)no1`, the inhibition is -17% (inactive). For `COc1ccc(CNC(=O)COC(=O)c2sccc2C)cc1OC` the value was 2.6% (inactive). The result for `CCOC(=O)NC(=O)CSc1nnc(SCCC(=O)O)s1` reads -8.78% (inactive); that for `CCN(CC(=O)Nc1ccc2c(c1)OCCO2)Cc1cc(=O)oc2cc(C)c(C)cc12`, 1.42% (inactive). Turning to `COc1ccc(S(=O)(=O)N2CCN(C(=O)N(C)C)C2C)cc1` (stereo unspecified), the inhibition was -47.2% (inactive). For `COc1ccc(OC)c(NC(=O)CN(C)CCOc2ccc(Br)cc2)c1` the value was -10.8% (inactive); for `CCN(Cc1ccccc1)C(=O)CSc1nc(C)cc2c1C(=O)OC2`, -20% (inactive). On to `O=C(NC1CCCC1)C(c1ccc(N2CCOCC2)cc1)N(C(=O)c1ccco1)c1ccccc1F` (stereo unspecified), for which the inhibition was 5.48% (inactive). The result for `CCOc1ccc(S(=O)(=O)N2CCC(C(=O)NCC(=O)Nc3cccc(Cl)c3C)CC2)cc1` reads -15% (inactive); that for `C=CCOc1ccccc1/C=N/NC(=O)Cc1ccccc1`, -8.79% (inactive). For `CN(C(=O)Nc1ccc(Cl)cc1)n1cnc2ccccc2c1=O` the value was -15.6% (inactive); for `C=CC[C@H](CC(=O)OC(C)(C)C)C(=O)OC[C@H]1CCCN1C(=O)[C@H](CC=C)CC(=O)N(CCO)Cc1ccccc1`, -0.47% (inactive). The result for `COc1ccc(Cn2cccc(NC(=O)Nc3ccc(C#N)cc3)c2=O)cc1` reads 13.7% (inactive); that for `Cc1cc2c(cc1C)N(Cc1ccccc1)C1=NCCCN12`, 21.9% (inactive); that for `O=C(NNS(=O)(=O)Cc1ccccc1)c1ccc([N+](=O)[O-])cc1`, -4.79% (inactive). In the case of `CCOC(=O)c1ccccc1N1C(=O)C2Sc3[nH]c(=O)sc3C(/C=C/c3ccccc3)C2C1=O` (stereo unspecified), the inhibition was -1.18% (inactive). The result for `O=C(c1ccc(F)c(S(=O)(=O)N2CCOCC2)c1)N(CCc1ccccc1)Cc1ccccc1` reads -1.71% (inactive); that for `Cc1cc(C)n2nc(C(=O)N(C)C(c3ccccc3)c3ccccc3)nc2n1`, -3.03% (inactive); that for `C[C@H]1CN([C@@H](C)CO)C(=O)c2cc(-c3cccc(F)c3)cnc2O[C@@H]1CN(C)S(C)(=O)=O`, 4.48% (inactive). As for `CC(CCn1cccn1)NC(=O)CCc1nnc(CCc2ccccc2)o1` (stereo unspecified), the inhibition is 11.7% (inactive).

For `COCCn1nnnc1CN1CCC(NC(=O)Nc2cccc(OC)c2)CC1`, the inhibition was 0.56% (inactive). With `CN(Cc1cccs1)C(=O)CN1C(=O)c2ccccc2S1(=O)=O`, the inhibition was -19.1% (inactive).

On to `COCCn1c(N)c(NCc2ccccc2)c(=O)[nH]c1=O`, for which the inhibition was -11.5% (inactive). For `CCCCCCCCn1c2c(c(=N)c3c1CCC3)CCCC2` the value was 69% (active). The result for `CCC(C)C(=O)Nc1cc([N+](=O)[O-])ccc1Cl` (stereo unspecified) reads -3.1% (inactive); that for `COc1cc(OC)cc(-c2cc3ccc(F)cc3cn2)c1`, -60% (inactive). For the compound `COc1ccc(CNC(=O)CN2C(=O)c3ccccc3S2(=O)=O)cc1`, the inhibition is 2.81% (inactive). In the case of `O=C(CC1Nc2ccccc2NC1=O)Nc1ccccc1` (stereo unspecified), the inhibition is -51.2% (inactive). On to `O=C(Nc1cccc(Cc2ccccc2)c1)Nc1ccc2nc([C@@H]3O[C@H](CO)[C@@H](O)[C@H](O)[C@H]3O)[nH]c2c1`, for which the inhibition is -1.54% (inactive). Consider `CS(=O)(=O)Nc1ccccc1C(=O)OCC(=O)NC1CC1`, for which the inhibition was -13.3% (inactive).

Turning to `CC1=CC(C)(C)Nc2ccc(OC(=O)CN3C(=O)C4CCCCC4C3=O)cc21` (stereo unspecified), the inhibition was -14.7% (inactive). Regarding `CCN(CC)CCCNC(=O)c1c(O)c2cc(F)cc3c2n(c1=O)C(C)CC3` (stereo unspecified), the inhibition is -12.1% (inactive). The result for `CCN(CC)S(=O)(=O)c1ccc(N2CCN(C)CC2)c(NC(=O)Nc2ccccc2F)c1` reads -0.49% (inactive). The result for `C[C@@H](NC(=O)c1nc[nH]c1C(=O)N1CCN(C(=O)OC(C)(C)C)CC1)c1ccccc1` reads -15.6% (inactive); that for `Cc1oc(C(N)=O)cc1COc1ccc(C(N)=O)cc1`, 11.6% (inactive); that for `Cc1ccc(N2C(=O)CN=C2Nc2nc(C)cc(C)n2)cc1`, 0.5% (inactive). The result for `CN(CCOc1ccc(Br)cc1)CC(=O)Nc1cccc(S(=O)(=O)NC2=NCCC2)c1` reads -16.8% (inactive); that for `COc1ccc(-c2c(C#N)cnc(C)c2C)c(O)c1OC`, -0.11% (inactive).

As for `CCCCc1nc2c(=O)[nH]c3ccccc3c2o1`, the inhibition was -5.89% (inactive). For `Nc1cc2c(cc1Br)-c1ccc(F)cc1C2=O` the value was -13.1% (inactive). For `CC(=O)c1ccc(N2CCN(C(=O)CCNC(=O)Cn3ccc4ccccc4c3=O)CC2)cc1` the value was 3.75% (inactive); for `CC(C)(C)C(=O)NCCCNc1ccc([N+](=O)[O-])cc1`, -24.3% (inactive). For the compound `CCCNC(=O)C1(C)CCN(C(=O)c2ccccc2OC(F)(F)F)C1` (stereo unspecified), the inhibition is -5.22% (inactive). Turning to `Cc1cc(NC(=O)CSC2=NS(=O)(=O)c3cc(Cl)ccc3N2)no1`, the inhibition is -31% (inactive).

For the compound `Cc1nnc(C)c2c(C)n(N)c(C)c12`, the inhibition is 3.29% (inactive). For the compound `CN1CCN(C(=O)C(=O)c2cn(CC(=O)N3CCCC3)c3ccccc23)CC1`, the inhibition was -22.3% (inactive). The result for `O=C(NCc1ccccc1Cl)C1CCCN1S(=O)(=O)c1ccc(F)cc1` (stereo unspecified) reads -10.6% (inactive). For the compound `N#CC1(NC(=O)COC(=O)CSc2ccc(F)cc2)CCCCC1`, the inhibition was 20.2% (inactive). For `O=C(CN1C(=O)c2ccccc2S1(=O)=O)N1CCc2ccccc21` the value was 73% (active). The result for `CSCCC(NC(=O)c1ccc(Cl)cc1Cl)C(=O)NNC(=O)c1csc(N2CCOCC2)n1` (stereo unspecified) reads -17% (inactive); that for `CCOc1ccccc1NS(=O)(=O)c1c[nH]c(C(=O)OC)c1`, -15% (inactive).

Turning to `Cc1ccc(S(=O)(=O)N2CCN=C2SCc2c(F)cccc2Cl)cc1`, the inhibition is -14.6% (inactive). The result for `O=C(Nc1cc(-c2nc3ncccc3o2)ccc1Cl)c1ccco1` reads -8.08% (inactive).

Take `CC1(C)CC(CNCCC(c2ccc(F)cc2)c2ccco2)CCO1` (stereo unspecified): the inhibition was 12.7% (inactive). In the case of `CC(NC(=O)c1ccccc1C(=O)O)c1ccc(-n2ccnc2)cc1` (stereo unspecified), the inhibition is -1.09% (inactive). The result for `CCCCN(C(=O)CCNC(=O)NC12CC3CC(CC(C3)C1)C2)c1c(N)n(CCCC)c(=O)[nH]c1=O` reads 4.35% (inactive); that for `O=C(NC(Nc1nc2ccc([N+](=O)[O-])cc2s1)(C(F)(F)F)C(F)(F)F)c1ccccc1`, 68.3% (active); that for `O=C(COC(=O)c1ccco1)Nc1ccc(Cl)cn1`, -10.8% (inactive).

Regarding `CCOC(=O)c1cc(C(=O)Nc2ccc(S(=O)(=O)Nc3ccc(OC)cc3)cc2)nn1C`, the inhibition was 7.15% (inactive). Turning to `CCn1c(SCC(=O)N2CCCC2=O)nc2ccccc21`, the inhibition was 16.1% (inactive). For `N#CCCN(C(=O)Nc1ccc(Cl)c(Cl)c1)C1CCCCC1` the value was 4.76% (inactive); for `CC(C)c1cccc(C(C)C)c1Nc1cn[nH]c1`, -5.74% (inactive). For `CC(C)(C)c1nc2ccccc2c(=O)n1N1C(=O)c2ccccc2C1=O` the value was 6.03% (inactive). The result for `Cc1cc(=O)oc2c3c(cc(OCC(=O)NCC(O)c4ccccc4)c12)OC(C)(C)CC3` (stereo unspecified) reads -22.4% (inactive); that for `CN(C)c1ccc(CSc2ccccc2)cc1`, -41.4% (inactive). On to `O=C(c1ccc[nH]c1=S)N1CCN(S(=O)(=O)c2ccc(Br)cc2Cl)CC1`, for which the inhibition is -3.09% (inactive). The result for `CCOC(=O)CC1COCCN1C(=O)c1cc(COc2ccc(F)c(F)c2)on1` (stereo unspecified) reads -5.67% (inactive); that for `COc1ccc(C(=O)Nc2ccccc2C(=O)N/N=C/c2ccc(O)c(OC)c2)cc1`, 64.2% (active); that for `CC(Oc1ccc(Cl)cc1Cl)C(=O)/C=C/N(C)C` (stereo unspecified), -17.4% (inactive). Regarding `CCN(CC)C(=O)CSC1c2ccccc2C(=O)N1c1ccccc1` (stereo unspecified), the inhibition is -5.03% (inactive). As for `CC[C@H]1CN2CCc3cc(OC)c(OC)cc3[C@@H]2C[C@@H]1C[C@H]1NCCc2cc(OC)c(OC)cc21`, the inhibition is 94.8% (active).

Regarding `N#CC1(NC(=O)COc2ccc3oc4ccccc4c3c2)CCCCC1`, the inhibition is 2.18% (inactive). The result for `C=CCn1c(C)cc(C2=NNC(=NCC)SC2)c1C` reads 87.5% (active); that for `CC1(C)CN(Cc2cccnc2)C(=O)[C@H]1CC(=O)Nc1ccc(Br)cc1`, -2.09% (inactive).

In the case of `CN(c1ccc2nc3ccccc3c(=O)n2n1)C1CCCCC1`, the inhibition was 71.9% (active). The result for `CC(C)(C)NC(=O)C(c1ccco1)N(Cc1ccc2c(c1)OCO2)C(=O)Cn1nnc2ccccc21` (stereo unspecified) reads 11.9% (inactive). The result for `FC(F)(F)c1nc(-c2ccccc2)ncc1-c1nnnn1-c1ccccc1` reads 2.72% (inactive). For `CC1(C(=O)O)CCC(C(=O)Nc2ccc(Cl)c(Cl)c2)C1(C)C` (stereo unspecified) the value was 1.51% (inactive). As for `CCOc1ccccc1-n1c(SCC(=O)NCc2ccco2)nnc1-c1ccncc1`, the inhibition is 5.79% (inactive). The result for `CCC(C)NC(=O)c1cc(Cl)ccc1OC` (stereo unspecified) reads 3% (inactive); that for `COc1cc(CN2CCNC(=O)C2CC(=O)NCCc2ncccc2C)cc(OC)c1` (stereo unspecified), 14.8% (inactive); that for `OCCCNc1nccc(-c2cc(Nc3cccc(Cl)c3)ncn2)n1`, 73.6% (active).

Consider `CCn1nc(C(=O)Nc2ccc(N3CCOCC3)cc2)c2ccccc2c1=O`, for which the inhibition is -1.53% (inactive). The result for `CCN(C(=O)COC(=O)CCOc1cccc(C)c1)c1c(N)n(Cc2ccccc2)c(=O)[nH]c1=O` reads 4.13% (inactive); that for `CC(C)C[C@H](NC(=O)C1CCC(CNC(=O)[C@@H]2CCCN2C(=O)OC(C)(C)C)CC1)C(=O)O` (stereo partly specified), 16% (inactive). Consider `CCOc1cc(/C=N/NC(=O)c2c(C)nc3ccc(Cl)cn23)ccc1O`, for which the inhibition was 0.11% (inactive).

As to `Cn1cc(/C=C/C(=O)N2CCCC(C(=O)c3ccc(C(F)(F)F)cc3)C2)cn1` (stereo unspecified), the inhibition was 8.39% (inactive).

Consider `CCOc1ccc(CNC(=O)C2CC(=O)N(C3CCCC3)C2)cc1OC` (stereo unspecified), for which the inhibition is -4.04% (inactive). For `CCOP1(=O)C=C(C(C)(C)C)OC1c1ccc(F)cc1` (stereo unspecified) the value was -6.16% (inactive); for `Cc1cccc(C)c1Cn1c(C)c(C(=O)NCc2cccc(Cl)c2)sc1=O`, -0.2% (inactive). With `Cc1ccccc1-c1cc(C(=O)NCC2CC2)n(CC2CC(c3cccnc3)=NO2)n1` (stereo unspecified), the inhibition is 2.14% (inactive).

Broadly, the inhibition is the relative decrease from the control value, in per cent.
